Test results: PubChem BioAssay AID1159580 (chemical genetic matrix, 2015)
Values joined by “and” are separate entries in the source; they are usually repeats but may differ in a detail not shown here. Identical values can stand only once. Hit rate of the full screen: of about 5,500 compounds, about 2,000 (36%) were called active. Inconclusive results (about 18%) are left out. Rule as the data show it: active = normalized growth mostly below about 0.91 (no sharp cut-off); inconclusive = no clear call, values can overlap the other calls; inactive = mostly above about 0.92. This is one part of the list.

Test: chemical genetic growth profiling, strain panel (AID 1159580);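 also: tested at 20 µM; growth read once vehicle control cultures reached saturation at 30 °C; 1 = growth at the plate median or of vehicle wells; lower values mean less growth of the strain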
Details: S. cerevisiae deletion strains, growth OD

Measured: normalized growth

C=C1C(=O)O[C@@H]2C3O[C@]3(C)CC/C=C(\C)CC[C@@H]12 (stereo partly specified)
active: locus YAL013W, strain DEP1, stronger effect = lower value 0.878 | locus YCL029C, strain bik1, stronger effect = lower value 0.905 | locus YDL035C, strain GPR1, stronger effect = lower value 0.838 | locus YDL074C, strain BRE1, stronger effect = lower value 0.671 | locus YDL101C, strain DUN1, stronger effect = lower value 0.87 | locus YDL192W, strain arf1, stronger effect = lower value 0.729 | locus YDR101C, strain arx1, stronger effect = lower value 0.864 | locus YDR137W, strain rgp1, stronger effect = lower value 0.556 | locus YDR162C, strain NBP2, stronger effect = lower value 0.455 | locus YDR318W, strain mcm21, stronger effect = lower value 0.739 | locus YDR388W, stronger effect = lower value 0.901 | locus YDR392W, strain spt3, stronger effect = lower value 0.532 | locus YDR502C, strain sam2, stronger effect = lower value 0.818 | locus YEL061C, strain CIN8, stronger effect = lower value 0.86 | locus YER110C, stronger effect = lower value 0.879 | locus YER155C, strain BEM2, stronger effect = lower value 0.798 | locus YER167W, strain BCK2, stronger effect = lower value 0.694 | locus YGL086W, strain mad1, stronger effect = lower value 0.792 | locus YGL248W, strain PDE1, stronger effect = lower value 0.879 | locus YGR078C, strain PAC10, stronger effect = lower value 0.695 | locus YGR135W, strain pre9, stronger effect = lower value 0.749 | locus YGR229C, strain SMI1, stronger effect = lower value 0.396 | locus YHR079C, strain IRE1 (second series), stronger effect = lower value 0.861 | locus YHR129C, strain ARP1, stronger effect = lower value 0.801 | locus YIL066C, strain RNR3, stronger effect = lower value 0.7 | locus YIL073C, strain SPO22, stronger effect = lower value 0.588 | locus YIR030C, strain dcg1, stronger effect = lower value 0.912 | locus YJL168C, strain set2, stronger effect = lower value 0.914 | locus YJL187C, strain SWE1 (second series), stronger effect = lower value 0.866 | locus YJR043C, strain POL32, stronger effect = lower value 0.752
0.722 (active) and 0.968 (inactive): locus YHR030C, strain SLT2, stronger effect = lower value
0.446 (active) and 0.99 (inactive): locus YJL095W, strain BCK1, stronger effect = lower value
inactive: locus YAL021C, strain ccr4, stronger effect = lower value 0.967 | locus YAL026C, strain drs2, stronger effect = lower value 0.914 | locus YAL030W, strain snc1, stronger effect = lower value 0.983 | locus YBL061C, strain skt5, stronger effect = lower value 1.01 | locus YBR009C, strain hhf1, stronger effect = lower value 0.977 | locus YBR021W, strain FUR4, stronger effect = lower value 1.06 | locus YBR023C, strain chs3, stronger effect = lower value 0.964 | locus YBR171W, strain sec66, stronger effect = lower value 0.975 | locus YBR229C, strain ROT2, stronger effect = lower value 0.941 | locus YBR231C, strain swc5, stronger effect = lower value 1.01 | locus YBR279W, strain paf1, stronger effect = lower value 0.948 | locus YCL011C, strain gbp2, stronger effect = lower value 0.978 | locus YCL016C, strain dcc1, stronger effect = lower value 0.946 | locus YCL069W, strain vba3, stronger effect = lower value 1 | locus YCR088W, strain abp1, stronger effect = lower value 0.983 | locus YDL005C, strain med2, stronger effect = lower value 0.989 | locus YDL040C, strain nat1, stronger effect = lower value 0.993 | locus YDL134C, strain PPH21, stronger effect = lower value 0.903 | locus YDL185W, strain tfp1, stronger effect = lower value 0.913 | locus YDR001C, strain nth1, stronger effect = lower value 0.997 | locus YDR069C, strain doa4, stronger effect = lower value 0.981 | locus YDR150W, strain NUM1, stronger effect = lower value 0.917 | locus YDR159W, strain sac3, stronger effect = lower value 1.02 | locus YDR195W, strain ref2 1.06 | locus YDR297W, strain sur2, stronger effect = lower value 0.998 | locus YDR334W, strain swr1, stronger effect = lower value 0.987 | locus YDR335W, strain msn5, stronger effect = lower value 0.976 | locus YEL003W, strain gim4, stronger effect = lower value 0.973 | locus YEL037C, strain rad23, stronger effect = lower value 0.992 | locus YEL061C, strain CIN8 (second series), stronger effect = lower value 1 | locus YER015W, strain faa2, stronger effect = lower value 0.993 | locus YER016W, strain bim1, stronger effect = lower value 0.997 | locus YER111C, strain swi4, stronger effect = lower value 0.992 | locus YER155C, strain BEM2 (second series), stronger effect = lower value 0.888 | locus YFR010W, strain ubp6, stronger effect = lower value 0.992 | locus YGL078C, strain dbp3, stronger effect = lower value 0.937 | locus YGL167C, strain pmr1, stronger effect = lower value 0.97 | locus YGL173C, strain kem1, stronger effect = lower value 0.956 | locus YGL227W, strain vid30, stronger effect = lower value 0.999 | locus YGL240W, strain doc1, stronger effect = lower value 0.962 | locus YGL253W, strain hxk2, stronger effect = lower value 0.963 | locus YGR252W, strain gcn5, stronger effect = lower value 0.771 | locus YHR013C, strain ard1, stronger effect = lower value 0.894 | locus YHR027C, strain rpn1, stronger effect = lower value 0.991 | locus YHR079C, strain IRE1, stronger effect = lower value 0.966 | locus YHR094C, strain hxt1, stronger effect = lower value 0.934 | locus YHR142W, strain chs7, stronger effect = lower value 0.962 | locus YHR200W, strain rpn10, stronger effect = lower value 0.924 | locus YIL125W, strain kgd1, stronger effect = lower value 0.937 | locus YJL092W, strain hpr5, stronger effect = lower value 0.987 | locus YJL095W, strain BCK1 (second series), stronger effect = lower value 0.976 | locus YJL115W, strain asf1, stronger effect = lower value 0.991 | locus YJL129C, strain trk1, stronger effect = lower value 1 | locus YJL134W, strain LCB3, stronger effect = lower value 0.943 | locus YJL154C, strain vps35, stronger effect = lower value 0.998 | locus YJL164C, strain tpk1, stronger effect = lower value 0.95 | locus YJL166W, strain qcr8, stronger effect = lower value 0.961 | locus YJL187C, strain SWE1, stronger effect = lower value 0.963 | locus YJR066W, strain TOR1, stronger effect = lower value 0.937
